Active and inactive are the calls of the source.
Experiment: PSAC antagonists in infected red cells, primary screen, cell-based, P. falciparum Indochina, OD700, 1 h (AID 1154)
Conditions: P. falciparum Indochina infected RBC osmotic lysis, higher = more signal, called active from +8 up or from −8 down

SMILES | z-score
COCCOC(=O)N1C(=O)[C@@]2(c3cc(C#Cc4ccc(OC)cc4)ccc31)[C@H](C(=O)N1CCCCCCC1)[C@H]1C(=O)O[C@H](c3ccccc3)[C@H](c3ccccc3)N1[C@@H]2c1ccc(O)cc1 | 1.04 (inactive)
COc1cc2c(cc1OC)CN(C(=O)[C@H]1[C@@H]3C(=O)O[C@@H](c4ccccc4)[C@@H](c4ccccc4)N3[C@@H](c3ccc(OCCO)cc3)[C@]13C(=O)Nc1ccc(C#CC4(O)CCCCCC4)cc13)CC2 | 3.15 (inactive)
CCCC[C@@H]1C[C@H]1[C@@H](NC(=O)c1cccnc1)c1ccc(-c2ccccc2)cc1 | 3.12 (inactive)
CON(C)C(=O)C=C1C[C@@H](c2cccc(Cl)c2)O[C@@H](c2cccc(Cl)c2)O1 | 9.13 (active)
COCCCNC(=O)[C@]1(CCC(=O)OC(C)(C)C)N=C(c2ccc(OCCCO)cc2)O[C@@H]1c1ccccc1 | 14.7 (active)
C=CCOC(=O)[C@H]1[C@@H]2C(=O)O[C@@H](c3ccccc3)[C@@H](c3ccccc3)N2[C@@H](c2ccc(OCCOC(=O)[C@H]3C[C@H]4C(=O)N[C@@H](Cc5ccccc5)C(=O)N4[C@H]3c3ccc(O)cc3)cc2)[C@]12C(=O)Nc1ccc(I)cc12 | 4.04 (inactive)
CC(C)(C)N1CC=CC23O[C@@H]4C=CCOC(=O)[C@@H]4[C@H]2C(=O)N(CCCO)[C@@H]3C1=O (stereo partly specified) | -0.103 (inactive)
NCCCCCCNC(=O)[C@@H]1C[C@@H]2C(=O)N3CCC[C@H]3C(=O)N2[C@@H]1c1ccc(O)cc1 | 1.67 (inactive)
CCCCC(CC)C(O)C1C=CC2C(=O)N(c3ccccc3)C(=O)C2N1Nc1ccc([N+](=O)[O-])cc1 (stereo unspecified) | 3.19 (inactive)
C=C(COC)/C(=C/C[C@@H](OC(=O)c1ccncc1)c1ccc(CO)o1)c1cnc2ccccc2c1 | 4.66 (inactive)
COCCCNC(=O)[C@@H]1c2ccccc2C(=O)N(Cc2ccccc2C(F)(F)F)[C@H]1c1ccc(CO)cc1 | 1.14 (inactive)
CCCN1C(=O)[C@]2(Cc3ccccc3)N=C(c3ccc(OCCCO)cc3)O[C@@H]2c2ccccc21 | 34 (active)
CO[C@H]1O[C@H](CO)[C@@H](OC(=O)Nc2ccccc2-c2ccccc2)[C@H](OC(=O)Nc2ccc3c(c2)OCO3)[C@@H]1OC(=O)Nc1ccc2c(c1)OCO2 | 15.3 (active)
COCCOC(=O)N1C(=O)[C@@]2(c3cc(C#CC4(O)CCCCCC4)ccc31)[C@H](C(N)=O)[C@H]1C(=O)O[C@H](c3ccccc3)[C@H](c3ccccc3)N1[C@@H]2c1ccc(O)cc1 | 1.7 (inactive)
CC(CO)N1C(=O)[C@@H]2C3C(=O)OCCC/C=C\[C@H]3OC23C=CCN(Cn2nnc4ccccc42)C(=O)[C@@H]13 (stereo partly specified) | 1.03 (inactive)
C[C@]1(C(=O)NC2CC2)c2ccccc2C(=O)N(Cc2ccc(OC(F)(F)F)cc2)[C@H]1c1ccc(CO)cc1 | 3.33 (inactive)
COc1ccc([Si](C)(C)[C@H]2[C@H](CCn3cc([C@H](O)c4ccccc4)nn3)O[C@@]3(C(=O)N(Cc4cccc(N5C(=O)c6cccc7cccc5c67)c4)c4ccccc43)[C@@H]2C)cc1 | 1.23 (inactive)
COc1ccc([Si](C)(C)[C@H]2[C@H](CCO)O[C@@]3(C(=O)N(Cc4cccc(N5CCCCC5=O)c4)c4ccccc43)[C@@H]2C)cc1 | 5.16 (inactive)

SMILES | z-score
O=C1O[C@@H](c2ccccc2)[C@@H](c2ccccc2)N2[C@@H](c3ccc(O)cc3)[C@]3(C(=O)Nc4ccc(C#CCCO)cc43)[C@@H](C(=O)NC[C@H](O)c3ccccc3)[C@H]12 | 2.75 (inactive)
CC(C)CN1C(=O)[C@@]2(Cc3ccccc31)c1ccccc1C(=O)N(Cc1ccccc1C(F)(F)F)[C@H]2c1ccc(CO)cc1 | 0.21 (inactive)
CC(C)C(O)C1C=CC2C(=O)N(C)C(=O)C2N1N(c1ccccc1)c1ccccc1 (stereo unspecified) | 0.321 (inactive)
C=CCC(OC(C)=O)[C@@H]1[C@@H](N(Cc2ccc(-c3ccccc3)cc2)C(=O)c2cccc3ccccc23)c2cc(OCCCO)ccc2N1C(=O)Cc1ccc2ccccc2c1 (stereo partly specified) | 1.14 (inactive)
Cc1ccc(S[C@]2(C(=O)NC3CC3)CC(=O)N(Cc3ccccc3Cl)[C@@H]2c2ccc(CO)cc2I)cc1 | 6.9 (inactive)
O=C1NCC(=O)N2[C@@H]1C[C@@H](C(=O)O)[C@H]2c1ccc(O)cc1 | 2.73 (inactive)
CC(C)CNC(=O)[C@@]1(c2ccc([N+](=O)[O-])cc2)CC(=O)N(C2CCCCC2)[C@@H]1c1ccc(CO)cc1I | 10.8 (active)
COc1ccc(NN2C(C(O)c3ccccn3)C=CC3C(=O)N(C4CCCCC4)C(=O)C32)cc1 (stereo unspecified) | 3.45 (inactive)
[N-]=[N+]=NCc1ccccc1C[C@@]1(C(N)=O)N=C(c2ccc(OCCCO)cc2)O[C@@H]1c1ccccc1CN=[N+]=[N-] | 26.2 (active)
CN1C(=O)C2C=CC(C(O)c3c(F)cccc3Cl)N(Nc3ccccc3)C2C1=O (stereo unspecified) | 0.32 (inactive)
COC(=O)c1c(CC[C@@H](CO)NC(=O)N[C@H](Cn2cc(-c3ccccc3C)nn2)C(C)C)oc(C(C)=O)c1C(=O)OC | 0.791 (inactive)
C=CCOC(=O)[C@@H]1[C@H]2C(=O)O[C@H](c3ccccc3)[C@H](c3ccccc3)N2[C@H](c2ccc(OCCOC(=O)[C@H]3C[C@H]4C(=O)N[C@@H](CCCCN(C)C)C(=O)N4[C@H]3c3cccc(OCCO)c3)cc2)[C@@]12C(=O)Nc1ccc(I)cc12 | 1.19 (inactive)
COc1ccc([Si](C)(C)[C@@H]2[C@@H](CCO)O[C@]3(C(=O)N(Cc4cccc(N5C(=O)c6ccccc6Oc6ccccc65)c4)c4ccccc43)[C@H]2C)cc1 | 2.72 (inactive)
C=CC[C@]1(C(=O)N(C)C)N=C(c2ccc(OCCCO)cc2)O[C@H]1c1ccccc1N=[N+]=[N-] | 30.8 (active)
COCCOC(=O)N1C(=O)[C@@]2(c3cc(C#CCC(C(=O)OC)C(=O)OC)ccc31)[C@H](c1ccc(OCCO)cc1)N1[C@H](c3ccccc3)[C@H](c3ccccc3)OC(=O)[C@H]1[C@@H]2C(=O)N1CCN(c2ncccn2)CC1 | 6.55 (inactive)
COCCOC(=O)N1C(=O)[C@@]2(c3cc(C#CC4(O)CCCCCC4)ccc31)[C@H](c1ccccc1OCCO)N1[C@H](c3ccccc3)[C@H](c3ccccc3)OC(=O)[C@H]1[C@@H]2C(N)=O | 4.08 (inactive)
C=CCNC(=O)[C@H]1[C@@H]2C(=O)O[C@@H](c3ccccc3)[C@@H](c3ccccc3)N2[C@@H](c2ccccc2OCCO)[C@]12C(=O)N(C(=O)OCCOC)c1ccc(C#CC3=CCCCC3)cc12 | 2.75 (inactive)
C=CCN1C(=O)[C@@]2(O[C@@H](CCn3cc([C@H](O)c4ccccc4)nn3)[C@H]([Si](C)(C)c3ccc(OC)cc3)[C@H]2C)c2ccccc21 | 7.57 (inactive)

From PubChem BioAssay
